Test results reported in PubChem BioAssay (Tox21).
Results filed as inconclusive are left out. Calls of active or inactive are those of the source. Unless noted, calls follow the shape of the dose curve; as a rule, active = well fitted curve in the direction sought with a large enough effect in the repeat runs; inconclusive = weak or mixed curves; inactive = flat fitted curve, though single readings scatter.

Tests used:
[1] = qHTS assay to test for compound auto fluorescence at 535 nm (green) in HEK293 cells (AID 720680)
[2] = qHTS assay to test for compound auto fluorescence at 460 nm (blue) in HEK293 cell free culture (AID 720681)
Summary of the method: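 Compounds were added to cell-free DMEM with 10% FBS and fluorescence read directly. The blue channel used 405 nm excitation and 460 nm emission, with triamterene as the reference fluorophore.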

[3] = qHTS assay to test for compound auto fluorescence at 535 nm (green) in HEK293 cell free culture (AID 720682)
Summary of the method: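 Measurement is a direct plate read of green fluorescence (485 nm in, 535 nm out) after compound addition to serum-supplemented DMEM lacking cells, with fluorescein used to express intensities.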

[4] = qHTS assay to test for compound auto fluorescence at 590 nm (red) in HEK293 cell free culture (AID 720683)
Summary of the method: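 Cell-free wells of DMEM with 10% FBS received compound, and intrinsic fluorescence was read at excitation/emission 540/590 nm. Values expressed as equivalence to Rose Bengal sodium.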

[5] = qHTS assay to test for compound auto fluorescence at 590 nm (red) in HepG2 cell free culture (AID 720684)
Summary of the method: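 Compounds are added to culture medium (MEM, 10% FBS) lacking cells, then fluorescence is read at excitation 540 nm, emission 590 nm, with Rose Bengal sodium as the equivalency standard.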

[6] = qHTS assay to test for compound auto fluorescence at 460 nm (blue) in HepG2 cell free culture (AID 720685)
Summary of the method: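 Compound (23 nL) or DMSO pinned into cell-free MEM with 10% FBS; blue fluorescence read at 405/460 nm excitation/emission, expressed as auto-fluorescence equivalency to triamterene.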

[7] = qHTS assay to test for compound auto fluorescence at 535 nm (green) in HepG2 cell free culture (AID 720686)
[8] = qHTS assay to test for compound auto fluorescence at 460 nm (blue) in HepG2 cells (AID 720687)
Summary of the method: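 HepG2 cells in MEM with 10% FBS, attached overnight at 37 C, were exposed to compound or DMSO for 1 hr at 37 C, 5% CO2. Blue fluorescence was read at 405/460 nm, with triamterene as reference fluorophore.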

[9] = target: Glucocorticoid receptor (Homo sapiens) (UniProt P04150); experiment: qHTS assay to identify small molecule agonists of the glucocorticoid receptor (GR) signaling pathway (AID 720691; active = well fitted activation curve with a large enough effect in the signal ratio in the repeat runs, not every such curve was filed as active; the % refers to the signal ratio)
Glucocorticoid receptor (Homo sapiens), sequence (P04150 whole entry, looked up): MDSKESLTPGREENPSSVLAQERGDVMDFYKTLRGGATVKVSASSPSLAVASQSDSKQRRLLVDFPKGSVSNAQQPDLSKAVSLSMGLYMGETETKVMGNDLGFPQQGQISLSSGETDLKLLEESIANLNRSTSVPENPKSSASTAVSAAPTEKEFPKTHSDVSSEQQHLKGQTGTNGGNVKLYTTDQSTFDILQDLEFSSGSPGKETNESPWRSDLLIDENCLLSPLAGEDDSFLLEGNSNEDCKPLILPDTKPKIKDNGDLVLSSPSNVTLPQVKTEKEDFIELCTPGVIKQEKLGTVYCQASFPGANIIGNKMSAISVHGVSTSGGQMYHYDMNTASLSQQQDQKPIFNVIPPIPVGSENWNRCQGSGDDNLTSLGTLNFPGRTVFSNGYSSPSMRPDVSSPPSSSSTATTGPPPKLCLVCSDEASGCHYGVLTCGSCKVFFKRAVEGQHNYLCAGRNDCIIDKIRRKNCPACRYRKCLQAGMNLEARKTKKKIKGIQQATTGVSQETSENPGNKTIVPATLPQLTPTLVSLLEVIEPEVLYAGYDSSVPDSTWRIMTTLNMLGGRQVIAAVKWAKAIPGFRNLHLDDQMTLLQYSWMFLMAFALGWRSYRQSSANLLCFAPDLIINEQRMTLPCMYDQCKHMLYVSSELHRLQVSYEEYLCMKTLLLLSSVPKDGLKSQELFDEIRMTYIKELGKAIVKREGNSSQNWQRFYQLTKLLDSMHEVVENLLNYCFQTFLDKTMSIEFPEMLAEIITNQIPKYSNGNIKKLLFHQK
Summary of the method: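 Beta-lactamase reporter activity, read as fluorescence intensity, was measured in GR-bla HeLa cells exposed to compounds for 18 h at 37 C and then loaded with LiveBLAzer B/G FRET substrate for 2 h at room temperature.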

[10] = target: Glucocorticoid receptor (Homo sapiens) (UniProt P04150); experiment: qHTS assay to identify small molecule antagonists of the glucocorticoid receptor (GR) signaling pathway (AID 720692; active = well fitted inhibition curve with a large enough effect in the signal ratio in the repeat runs, not every such curve was filed as active; the % refers to the signal ratio; also: potency is read from the fitted curve at half-maximal effect)
Summary of the method: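 Fluorescence from cleaved LiveBLAzer B/G FRET substrate reports GRE-driven beta-lactamase in HeLa cells; compounds are tested against 5 nM dexamethasone (final) over 18 h at 37 C, substrate incubation 2 h at room temperature.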
% is scaled to controls: 0 for no effect and ±100 for the full control effect.

CC(=O)C(=O)CC(C)C
inactive: outcome [1] | Potency [2] | outcome [3] | outcome [4] | outcome [5] | Potency [6] | outcome [7] | Potency [8] | Potency [9]

CCCCCCCCCCCC(=O)OCC(O)CO (stereo not drawn)
inactive: outcome [1] | Potency [2] | outcome [3] | outcome [4] | outcome [5] | Potency [6] | outcome [7]

CC(CN(CCN(CC(C)OCCO)CC(C)OCCO)CC(C)OCCO)OCCO (stereo not drawn)
inactive: outcome [1] | Potency [2] | outcome [3] | outcome [4] | outcome [5] | Potency [6]

C=CCOC(=O)COCCC(C)C
inactive: outcome [1] | Potency [2] | outcome [3] | outcome [4] | outcome [5] | Potency [6] | outcome [7] | Potency [8] | Potency [9]

C[C@@H]1C[C@H]2[C@@H]3CCC4=CC(=O)C=C[C@]4(C)[C@@]3(F)[C@@H](O)C[C@]2(C)[C@@]1(O)C(=O)COP(=O)(O)O
inactive: outcome [1] | Potency [2] | outcome [3] | outcome [4] | outcome [5] | Potency [6] | outcome [7] | Potency [8]

ClC1=C(Cl)C1(Cl)Cl
inactive: outcome [1] | Potency [2] | outcome [3] | outcome [4] | outcome [5] | Potency [6]

O=[N+]([O-])c1ccc2ncccc2c1
inactive: outcome [1] | Potency [2] | outcome [3] | outcome [4] | outcome [5] | Potency [6] | outcome [7] | Potency [8] | Potency [9]

Cc1cc(CCC(=O)OCCOCCOCCOC(=O)CCc2cc(C)c(O)c(C(C)(C)C)c2)cc(C(C)(C)C)c1O
inactive: outcome [1] | Potency [2] | outcome [3] | outcome [4] | outcome [5] | Potency [6] | outcome [7] | Potency [8] | Potency [9]

Nc1c(Cl)cc(Cl)cc1[N+](=O)[O-]
inactive: outcome [1] | Potency [2] | outcome [3] | outcome [4] | outcome [5] | Potency [6] | outcome [7] | Potency [8]

CCN(Cc1cccc(S(=O)(=O)O)c1)c1ccc(C(=C2C=CC(=[N+](CC)Cc3cccc(S(=O)(=O)O)c3)C=C2)c2ccccc2S(=O)(=O)[O-])cc1
inactive: outcome [1] | Potency [2] | outcome [3] | outcome [4] | outcome [5] | Potency [6] | outcome [7] | Potency [8]

C=C(C)c1ccccc1
inactive: outcome [1] | Potency [2] | outcome [3] | outcome [4] | outcome [5] | Potency [6] | outcome [7]

CSSc1ccoc1C
inactive: outcome [1] | Potency [2] | outcome [3] | outcome [4] | outcome [5] | Potency [6] | outcome [7] | Potency [8] | Potency [9]

CC(C)COC(=O)c1ccc(O)cc1
inactive: outcome [1] | Potency [2] | outcome [3] | outcome [4] | outcome [5] | Potency [6] | outcome [7] | Potency [8] | Potency [9]

COc1cc(NC(C)CCCN)c2ncccc2c1 (stereo not drawn)
inactive: fluorescence, % of fluorescein [1] -0.0105% [at 18.6 µM] | fluorescence, % of fluorescent control [2] 1.01% [at 18.6 µM] | activity change [3] 0.0005% [at 18.6 µM] | fluorescence, % of fluorescent control [4] -0.109% [at 18.6 µM] | fluorescence, % of Rose Bengal [5] 0.347% [at 18.6 µM] | fluorescence, % of fluorescent control [6] 0.907% [at 18.6 µM] | fluorescence, % of fluorescein control [7] -0.0264% [at 18.6 µM] | fluorescence, % of fluorescent control [8] 0.746% [at 18.6 µM]

CC(C)CC(O)CC(C)C
inactive: outcome [1] | Potency [2] | outcome [3] | outcome [4] | outcome [5] | Potency [6] | outcome [7] | Potency [9] | Potency [10]

CCCCC[C@H](O)/C=C/[C@H]1[C@H](O)CC(=O)[C@@H]1C/C=C\CCCC(=O)O
inactive: outcome [1] | Potency [2] | outcome [3] | outcome [4] | outcome [5] | Potency [6] | outcome [7] | Potency [9]

CCC(CO)(CO)CO
inactive: outcome [1] | Potency [2] | outcome [3] | outcome [4] | outcome [5] | Potency [6] | outcome [7] | Potency [8] | Potency [9] | Potency [10]

C[C@@H]1[C@H](O)[C@@H](C)/C=C/C=C\C=C\C=C\C=C\C=C\C=C\[C@H](O[C@@H]2O[C@H](C)[C@@H](O)[C@H](N)[C@@H]2O)C[C@@H]2O[C@](O)(C[C@@H](O)C[C@@H](O)[C@H](O)CC[C@@H](O)C[C@@H](O)CC(=O)O[C@H]1C)C[C@H](O)[C@H]2C(=O)O (stereo in doubt)
inactive: outcome [1] | Potency [2] | outcome [3] | outcome [4] | outcome [5] | Potency [6] | outcome [7] | Potency [8] | Potency [9]
active: Potency [10] 49 µM

O=CNNC=O
inactive: outcome [1] | Potency [2] | outcome [3] | outcome [4] | outcome [5] | Potency [6] | outcome [7] | Potency [8] | Potency [9] | Potency [10]

Cc1cc([N+](=O)[O-])ccc1N
inactive: outcome [1] | Potency [2] | outcome [3] | outcome [4] | outcome [5] | Potency [6] | outcome [7] | Potency [8] | Potency [9] | Potency [10]

O=C(O)CCC(=O)c1ccc(-c2ccccc2)cc1
inactive: fluorescence, % of fluorescein [1] -0.008% [at 18.6 µM] | fluorescence, % of fluorescent control [2] 0.0648% [at 18.6 µM] | activity change [3] 0.0155% [at 18.6 µM] | fluorescence, % of fluorescent control [4] 0.387% [at 18.6 µM] | fluorescence, % of Rose Bengal [5] -0.0571% [at 18.6 µM] | fluorescence, % of fluorescent control [6] -0.0525% [at 18.6 µM] | fluorescence, % of fluorescein control [7] -0.127% [at 18.6 µM] | Potency [9] | Potency [10]
